# In PubChem BioAssay AID2732 (Emory University Molecular Libraries Screening Center, 2010):
# The whole screen tested about 220,000 compounds, of which about 8,200 (3.7%) were called active.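 Rule for the calls: active = compounds that reduced the stress-induced luciferase reporter signal by more than about 70% of percent inhibition (limit read from the data); inactive = the rest.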 What follows is part of a selection rich in actives, with near analogues and random picks from the rest.
# Assay: inhibitors of CHOP promoter induction, primary screen, cell-based, unfolded protein response, luciferase reporter (AID 2732);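 note: 0% = tunicamycin plus vehicle and 100% = wells without tunicamycin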
# Conditions: CHO-K1 CHOP-promoter luciferase, tunicamycin-induced, 15-18 h; at 10 µM; stronger effect = higher value
row,SMILES,inhibition
1,O=C(/C(=C/c1cccc(Cl)c1)c1nc2ccccc2[nH]1)c1ccccc1,92.6% (active)
2,CCCc1nc(-c2ccccc2O)n(-c2ccccc2)n1,40.5% (inactive)
3,O=C(Nc1ccccc1)N1CCN(C2c3ccccc3-c3ccccc32)CC1,12.3% (inactive)
4,COc1cc2c(cc1/C=C1/NC(=O)N(c3ccccc3)C1=O)OCO2,-2.61% (inactive)
5,Cc1cc(CO)nn1-c1ccc([N+](=O)[O-])cc1,7.27% (inactive)
6,CCOc1cc2[nH]c(=S)n(Cc3ccc(C(=O)NCCOC)cc3)c(=O)c2cc1OCC,9.91% (inactive)
7,c1ccc(CSc2nnc(-c3ccco3)c(-c3ccco3)n2)cc1,-37.2% (inactive)
8,CCOc1cc(C)c(Cl)cc1S(=O)(=O)n1nnc2ccccc21,73.7% (active)
9,CCc1c(C)nc2c(-c3ccccc3)c(C)nn2c1Nc1ccc(NC(C)=O)cc1,17.3% (inactive)
10,Cc1cccc(Cn2c(SCCO)nc3c2c(=O)n(C)c(=O)n3C)c1,16.8% (inactive)
11,CCCCC(=O)Nc1ccc(C(=O)Nc2cc(C(F)(F)F)ccc2Cl)cc1,94.3% (active)
12,COC(=O)c1scc(S(=O)(=O)C(C)(C)C)c1-n1cccc1,6.86% (inactive)
13,Cc1csc(/N=C/N(C)C)c1C#N,11.2% (inactive)
14,NCC(=O)c1cccc2ccc[n+]([O-])c12,-8.9% (inactive)
15,CCOC(=O)C1CCN(c2ncnc3c2oc2ccc(Br)cc23)CC1,21.9% (inactive)
16,O=C(NC1CC1)c1ccc(-c2ccccc2)cc1,-3.76% (inactive)
17,CC1CC(=O)Nc2ccccc2N1S(=O)(=O)c1cccs1 (centres undefined),4.64% (inactive)
18,O=c1[nH][nH]c(=O)c2cc(N3CCCC3)ccc12,2.26% (inactive)
19,CC(C)S(=O)(=O)c1csc(NC(=O)Nc2ccc(Cl)cc2)c1Cl,-24.8% (inactive)
20,Cc1nn(-c2ncc(C(F)(F)F)cc2Cl)c(=O)n1-c1ccccc1,-12.9% (inactive)
21,COc1ccc(CC(=O)Nc2ccc(C(=O)NC(C)(C)C)cc2)cc1,19.1% (inactive)
22,N/C(=N\S(=O)(=O)c1ccc(Cl)cc1)N1CCOCC1,13.5% (inactive)
23,COc1ccc(-c2nc(CS(=O)CC(=O)N3CCc4ccccc4C3)c(C)o2)cc1 (centres undefined),86.5% (active)
24,CCOC(=O)C1=C(C)N=c2s/c(=C\C(=O)OC)c(=O)n2C1c1ccc(OC)cc1 (centres undefined),89.2% (active)

row,SMILES,inhibition
1,O=C(Nc1ccc(Cl)cc1)Nc1ccc(Oc2cccnc2)nc1,15.6% (inactive)
2,COc1cccc(-c2nc3cc(C)ccc3o2)c1,61.7% (inactive)
3,O=S(=O)(Nc1ccc(OC(F)(F)F)cc1)c1cccc2nonc12,-2.82% (inactive)
4,O=[N+]([O-])c1ccccc1NCc1ccccc1Cl,34.1% (inactive)
5,CNc1nnc(-c2ccco2)s1,7.19% (inactive)
6,CCCCC(CC)CNC(=O)C(=O)C1C(=O)Nc2ccccc21 (centres undefined),86.7% (active)
7,Cc1ccccc1-c1n[nH]c(=S)n1C,-13.1% (inactive)
8,FC(F)(F)c1cc(-c2ccco2)nc(N2CCOCC2)n1,101% (active)
9,Cc1ccc(Nc2nc(-c3ccc(O)cc3O)cs2)nc1,88.9% (active)
10,CCC(C)NC(=O)CN(C1CCCCC1)S(C)(=O)=O (centres undefined),5.15% (inactive)
11,CC(C)Nc1ncnc2c1nnn2Cc1ccccc1,21.7% (inactive)
12,CCCCN1CCNC1=S,11% (inactive)
13,O=C(O)COCC(=O)NCc1csc2ccc(Cl)cc12,1.58% (inactive)
14,Cc1cc(C)n(CC(C)NCc2c(C(=O)N3CCOCC3)nc3c(C)cccn23)n1 (centres undefined),11.3% (inactive)
15,CCOc1ccc(N2C(=O)CC(N(O)c3ccccc3)C2=O)cc1 (centres undefined),-34% (inactive)
16,CCCC(=O)Nc1ccc(C(=O)NCCCn2ccnc2)cc1,73.7% (active)
17,CCOC(=O)/C(C#N)=C/c1ccc(N2CCN(Cc3ccccc3)CC2)cc1,5.69% (inactive)
18,Cc1cc(N2CCN(c3ccc(F)cc3)CC2)n2ncnc2n1,1.35% (inactive)
19,Cc1nc(CNS(=O)(=O)c2cc([N+](=O)[O-])ccc2C)cs1,24.2% (inactive)
20,Cc1cc(=O)[nH]c2nnnn12,8.36% (inactive)
21,O=C(Nc1ccccc1N1CCCCC1)c1cccc(F)c1,76% (active)
22,CNC(=O)c1cccc2nc3ccccc3nc12,-2.58% (inactive)
23,Cc1cc(C)cc(C(=O)NC(=S)Nc2ccc3[nH]c(=O)[nH]c3c2)c1,81.3% (active)
24,O=C(NCCCc1ccccc1)C1CCC(CNc2c(N3CCCCC3)c(=O)c2=O)CC1 (centres undefined),0.92% (inactive)

row,SMILES,inhibition
1,O=C(Nc1ccccc1N1CCCCC1)c1ccc2nccnc2c1,79% (active)
2,O=C1CC2(CC(c3ccc(Cl)cc3)=NO2)C(=O)N1c1ccccc1 (centres undefined),18.6% (inactive)
3,CS(=O)(=O)c1ccc2nnn(OCC(=O)Nc3cccc(C#N)c3)c2c1,7.09% (inactive)
4,Cc1ccc(S(=O)(=O)N(C)C)cc1NC(=O)c1n[nH]c(=O)c2ccccc12,2.56% (inactive)
5,CCCc1ccc(-c2c(C)sc(NC(=O)c3ccnn3C)c2C#N)cc1,76.4% (active)
6,NC1=NC[C@@H](Cc2ccc(O)cc2)N1CC1CCCCC1,-9.28% (inactive)
7,Cn1c(=O)oc2cc(S(=O)(=O)N3CCC(C(=O)Nc4ccc(OC(F)(F)F)cc4)CC3)ccc21,12% (inactive)
8,O=[N+]([O-])c1ccc2c(c1)C(O)n1nc(-c3ccccc3)nc1S2 (centres undefined),37.2% (inactive)
9,O=C(CN1CCOCC1)N/N=C/c1ccc(-c2ccc(Br)cc2)o1,32.5% (inactive)
10,Cn1cnc([N+](=O)[O-])c1Sc1n[nH]c(N)n1,-10.3% (inactive)
11,COc1ccc(OCCC(=O)c2ccc(OC)cc2)cc1,-4.29% (inactive)
12,COc1cc([N+](=O)[O-])ccc1NC(=O)CN1CCCC1,-4.65% (inactive)
13,COC(=O)C(NC(=O)c1ccc(OC)cc1)(Nc1ncc(S(=O)(=O)c2ccc([N+](=O)[O-])cc2)s1)C(F)(F)F (centres undefined),-14.3% (inactive)
14,COc1ccc(-c2oc3ncn(Cc4ccco4)c(=N)c3c2-c2ccc(OC)cc2)cc1,-30.9% (inactive)
15,C=CCn1c(N)c(C(=O)OCC(C)C)c2nc3ccccc3nc21,18% (inactive)
16,Cc1ccc(S(=O)(=O)N2CCN(S(=O)(=O)N3CCOCC3)CC2)cc1,-15% (inactive)
17,CCN(CC)CCNCC(=O)Nc1ccc(Oc2ccccc2)cc1,-16.4% (inactive)
18,COP1(=O)C[C@@H](O)[C@@H](O)[C@@H](COCc2ccccc2)O1 (some centres undefined),-7.84% (inactive)
19,COc1cc(/C=N\NC(=O)CNC(=O)c2cccc([N+](=O)[O-])c2)ccc1O,8.27% (inactive)
20,NC(=O)Cc1ccc2c(c1)[nH]c1ccccc12,-13.9% (inactive)
21,Cc1ccc(C)c(S(=O)(=O)N2CCN(CC(=O)Nc3ccc([N+](=O)[O-])cc3)CC2)c1,42% (inactive)
22,Cc1cc(C(F)(F)F)nn1-c1nc(-c2ccco2)cc(C(F)(F)F)n1,30.6% (inactive)
23,CC(C)COC(=O)n1c(=O)oc2ccc(S(=O)(=O)N3CCCCC3)cc21,11.3% (inactive)
24,O=C(Nc1nc2ccc([N+](=O)[O-])cc2s1)c1ccncc1,-12.2% (inactive)

row,SMILES,inhibition
1,Cc1ccc(-c2noc(CSc3nnc(-c4ccncc4)n3-c3ccc(F)cc3)n2)cc1,35.3% (inactive)
2,CC1CCN(c2c(NCc3ccc(C(=O)NCc4ccccc4)cc3)c(=O)c2=O)CC1,1.88% (inactive)
3,CC(C)(C)NC(=O)NC(=O)COC(=O)CCC1CCCCC1,80.2% (active)
4,O=C(NNC(=S)Nc1ccc(F)cc1)[C@H]1C[C@@H]1c1ccccc1,5.39% (inactive)
5,Oc1cccc(C2c3[nH]c4ccccc4c3CCN2Cc2cnn(-c3ccccc3)c2)c1 (centres undefined),106% (active)
6,C(=N\Nc1ccc2ccccc2n1)/c1ccc2c(c1)OCO2,71% (active)
7,Cc1ccc(C(=O)NNC2=Nc3cc([N+](=O)[O-])ccc3OC2)cc1,-15.9% (inactive)
8,O=C(NCc1ccccc1)c1ccc(CNc2c(N3CCCC3)c(=O)c2=O)cc1,3.8% (inactive)
9,Cc1ccc(C(=O)c2c(NC(=O)c3ccncc3)sc3c2CCCC3)cc1,73.2% (active)
10,C[C@H](NC(=O)c1nc[nH]c1C(=O)N[C@@H](C)C(=O)OC(C)(C)C)C(=O)OC(C)(C)C,1.44% (inactive)
11,CC(C)(C)c1ccc(Oc2ccc(N)cc2)cc1,107% (active)
12,O=C(NNc1ccccc1Cl)C(O)(c1cccc(C(F)(F)F)c1)c1cccc(C(F)(F)F)c1,100% (active)
13,Fc1ccc(-n2c(Cc3ccccc3)nnc2SCc2nc(-c3ccc(Cl)cc3)no2)cc1,82.2% (active)
14,Cc1cc(C)nc(S/C=C/C(=O)c2ccccc2)n1,24.8% (inactive)
15,CCCOc1cc(C)c(S(=O)(=O)n2nnc3ccccc32)cc1C,-25.8% (inactive)
16,COc1cc2[nH]c(=S)n(Cc3ccc(C)o3)c(=O)c2cc1OC,7.74% (inactive)
17,CCCSc1nc2c(c(=O)[nH]c(=O)n2C)n1CCc1ccccc1,19.8% (inactive)
18,O=C(c1ccc(CN2CCOCC2)cc1)N1CCN(c2ccccc2F)CC1,-5.7% (inactive)
19,CSc1ccc(S(=O)(=O)NC2CCCCC2)cc1,1.25% (inactive)
20,OC(CNCC1CCCO1)Cn1c2ccc(Br)cc2c2cc(Br)ccc21 (centres undefined),108% (active)
21,CCN(CC)S(=O)(=O)c1ccc(Cl)c(NC(=O)c2ccncc2)c1,4.4% (inactive)
22,Cc1ccc(C)c(SCc2nc3sc(C(=O)O)c(C)c3c(=O)[nH]2)c1,5.2% (inactive)
